# An excerpt weighted towards active compounds, which were near 1.7% of everything screened.
# Fam108B inh = mouse Fam108B serine hydrolase inhibitors, primary screen, counter-screen for RBBP9 inhibitor project, biochemical, fluorescence polarization; AID 1947, 2009; recombinant Fam108B, FP-Rh probe fluorescence polarization; 0.33% of 300,000 active; inhibition, % at 9.51 µM;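 active = inhibition above the screen mean inhibition plus 3 SD, computed separately per campaign, cut at about 18% in these data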;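 note: inhibitors lower polarization as less probe binds the enzyme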
# LYPLA1 inh = LYPLA1 inhibitors, primary screen, counter-screen for PME1 inhibitor project, biochemical, fluorescence polarization, FP-Rh probe ABPP; 0.16% of 320,000 active; AID 2174, 2009; recombinant LYPLA1; inhibition, % at 5.9 µM; Acyl-protein thioesterase 1 (Homo sapiens), O75608;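 active = inhibition above the mean of all tested compounds plus 3 SD, set per campaign, cut at about 14% in these data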;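 note: inhibitors block serine hydrolase probe labeling of LYPLA1 so polarization falls; 0% = enzyme with DMSO and 100% = wells lacking LYPLA1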
# Target sequence (O75608 whole entry, looked up): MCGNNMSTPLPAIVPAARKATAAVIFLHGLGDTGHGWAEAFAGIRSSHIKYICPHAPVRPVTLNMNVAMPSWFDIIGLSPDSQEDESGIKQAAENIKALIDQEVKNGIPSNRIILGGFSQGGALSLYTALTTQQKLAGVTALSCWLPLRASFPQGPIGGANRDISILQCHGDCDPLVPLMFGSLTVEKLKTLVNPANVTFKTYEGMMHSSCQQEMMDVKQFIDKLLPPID
# LYPLA2 inh = LYPLA2 inhibitors, primary screen, counter-screen for PME1 inhibitor project, biochemical, fluorescence polarization, FP-Rh probe ABPP | Acyl-protein thioesterase 2 (Homo sapiens), O95372 | recombinant LYPLA2 | inhibition, % at 5.9 µM | 0.38% of 320,000 active | AID 2177, 2009;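 active = inhibition above the screen-wide mean plus 3 SD, limit set per campaign, cut at about 26% in these data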;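 note: 0% = LYPLA2 with DMSO and 100% = wells lacking LYPLA2 enzyme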
# Target sequence (O95372 whole entry, looked up): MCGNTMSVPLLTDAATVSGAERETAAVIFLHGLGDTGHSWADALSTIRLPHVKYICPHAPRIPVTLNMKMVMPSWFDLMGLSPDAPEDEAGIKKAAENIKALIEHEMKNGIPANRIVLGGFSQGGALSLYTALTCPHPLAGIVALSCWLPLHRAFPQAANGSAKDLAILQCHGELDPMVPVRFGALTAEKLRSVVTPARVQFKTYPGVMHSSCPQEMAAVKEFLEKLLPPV
# GSTO1 counter = inhibitors of recombinant GSTO1, primary screen, counter-screen for RBBP9 inhibitor project, biochemical, fluorescence polarization; Glutathione S-transferase omega-1 (Homo sapiens), P78417; activity-based probe fluorescence polarization; inhibition, % at 5.96 µM; 1.1% of 300,000 active; AID 1974, 2009;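 active = inhibition above the campaign mean inhibition plus 3 SD, cut at about 35% in these data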;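 note: 0% = GSTO1-1 with DMSO and 100% = wells lacking GSTO1-1 enzyme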
# Target sequence (P78417 whole entry, looked up): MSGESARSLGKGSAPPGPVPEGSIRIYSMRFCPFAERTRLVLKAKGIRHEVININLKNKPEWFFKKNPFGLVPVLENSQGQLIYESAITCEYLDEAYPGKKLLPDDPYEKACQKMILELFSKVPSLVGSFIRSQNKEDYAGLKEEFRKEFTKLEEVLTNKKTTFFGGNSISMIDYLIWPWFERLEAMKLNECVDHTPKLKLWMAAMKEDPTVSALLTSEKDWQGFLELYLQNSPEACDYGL
# PME-1 inh = PME-1 inhibitors via competitive probe labeling, primary screen, biochemical, fluorescence polarization, FP-Rh probe, HTS. AID 2130, 2009. Protein phosphatase methylesterase 1 (Homo sapiens), Q9Y570. 0.53% of 320,000 active. inhibition, % at 5.9 µM. recombinant PME-1;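 active = inhibition above the campaign mean of all compounds plus 3 SD, cut at about 26% in these data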;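 note: competitive labeling of PME-1 active site by serine hydrolase directed probe; 0% = PME-1 with DMSO and 100% = wells lacking PME-1 enzyme; inhibitors block probe labeling so polarization falls and inhibition rises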
# PAD4 inh = human PAD4 inhibitors, primary screen, biochemical, fluorescence polarization, 1536-well format; recombinant PAD4, RCA probe fluorescence polarization; inhibition, % at 6.36 µM; 0.41% of 330,000 active; AID 485272, 2010;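 active = percent inhibition above a cutoff equal to the mean of all tested compounds plus 3 SD, cut at about 15% in these data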;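 note: 0% = PAD4 with RCA probe and DMSO and 100% = probe without PAD4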
# PAD4 FP conf = human PAD4 inhibitors, confirmation, biochemical, fluorescence polarization | inhibition, % at 6.36 µM | shares compounds with PAD4 inh | recombinant PAD4, RCA probe fluorescence polarization | AID 488796, 2010 | 28% of 1,200 active;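 active = mean inhibition across replicates above the hit cutoff set by the earlier primary screen, cut at about 15% in these data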;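 note: inhibitors block active-site labeling by the probe so polarization falls; 0% = PAD4 with probe and DMSO and 100% = probe without PAD4 enzyme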
# * hit, by the source's call; . = no result shown.
SMILES,Fam108B inh,LYPLA1 inh,LYPLA2 inh,GSTO1 counter,PME-1 inh,PAD4 inh,PAD4 FP conf
COc1ccc(Nc2ncnc3c2cnn3-c2ccccc2)cc1OC,2.5,2.5,1.4,3.2,4.7,-0.8,.
Cc1ccc(C)c(C(=O)CSc2nnnn2C(C)C)c1,0.0,-4.0,0.8,2.1,4.5,-4.2,.
CC1=NN(c2ccc(Cl)cc2)C(=O)C1,2.0,-1.8,-4.0,36.1*,7.7,30.6*,3.1
O=C(N/N=C/c1c[nH]c2ccc(Br)cc12)c1ccn(Cc2ccc(Cl)cc2)n1,2.3,-13.2,-17.4,3.5,-5.5,-2.6,.
COc1cc(N2C(=O)CSC23C(=O)Nc2ccccc23)cc(OC)c1OC (centres undefined),-2.1,0.0,4.7,-6.3,0.3,15.1*,16.4*
Cn1c(=S)[nH]c2sc3c(c2c1=O)CCC(C(C)(C)C)C3 (centres undefined),8.1,0.6,-2.7,-1.9,-0.6,2.0,.
Fc1ccccc1-c1cc2ccccc2cn1,.,-2.8,1.6,.,-4.0,15.4*,12.3
c1cnn(Cc2cnc(N3CCOCC3)s2)c1,-3.2,0.4,-0.6,-3.0,-6.1,-2.0,.
CCOC(=O)Cc1nnc(NC(=O)CSc2nnc3c(n2)[nH]c2ccccc23)s1,-7.7,-3.8,-1.5,10.9,-18.3,21.6*,4.8
Cc1ccc(/C(=N/Nc2nc3ccccc3s2)C2=C(O)c3ccccc3C2=O)cc1,10.2,-3.2,-0.9,-17.4,8.9,42.1*,16.6*
COc1ccc(-c2cc(-c3ccccc3)c(C#N)c(S(C)=O)n2)cc1 (centres undefined),-4.2,-7.0,-0.2,-32.0,3.3,-1.8,.
CC(=O)Nc1c2c3c(cccc3n(C)c1=O)C(=O)c1ccccc1-2,3.0,4.1,2.7,16.8,2.2,65.4*,30.7*
O=C(O)c1cc2nccc(-c3ccc(F)cc3)n2n1,-3.7,2.6,-1.2,7.6,-0.7,0.2,.
CC(C)CC(OC(=O)CC1Sc2ccccc2NC1=O)C(=O)NC1CCCC1 (centres undefined),1.9,2.2,5.4,-9.0,2.0,3.3,.
O=C(N/N=C/c1cc2c(cc1Cl)OCO2)c1cccc(Br)c1,-19.1,1.0,-2.1,-5.7,-5.7,-5.7,.
COc1ccccc1NC(=O)C(C)Sc1nnc2ccccn12 (centres undefined),.,1.6,0.0,.,-1.4,1.8,.
Cc1ccc(OCC(=O)N2CCC3(CC2)CC(=O)c2ccccc2O3)cc1,-2.8,4.4,5.5,2.3,3.1,4.5,.
Cc1noc(C)c1S(=O)(=O)NCc1ccc2c(c1)OCO2,4.1,1.8,-1.7,4.7,-1.1,25.4*,0.0
COc1cccc(C2C3(C#N)C(N)=NC(OC)(OC)C23C#N)c1 (centres undefined),4.7,2.5,-0.7,2.5,-4.3,-0.1,.
Oc1ccc2ccccc2c1C=NCc1ccccc1,10.2,-1.0,-3.1,33.6,10.7,19.4*,-1.6
COc1cccc(-c2nc(NCc3ccccc3)c3ccccc3n2)c1O,1.8,-4.5,2.2,15.5,-2.3,-8.2,.
O=C(C1CCCN(S(=O)(=O)c2ccc(F)cc2)C1)N1CCCCCC1 (centres undefined),4.5,3.6,4.3,0.7,3.3,-4.1,.
COC(=O)C1=C(C)N(Cc2ccc(C)cc2)C(=O)/C1=C\c1ccc(O)c(OC)c1,1.6,-2.0,-3.9,34.2,8.6,-6.2,.
CCC(=O)Nc1ccc(SC#N)cc1C,3.5,0.9,-0.3,5.8,0.8,40.3*,42.2*
Cc1ccc2c(c1)sc(-c1ccc(N(C)C)cc1)[n+]2C,5.5,1.4,5.5,2.5,5.7,19.0*,-1.8
SMILES,Fam108B inh,LYPLA1 inh,LYPLA2 inh,GSTO1 counter,PME-1 inh,PAD4 inh,PAD4 FP conf
CCCC(=O)N(Cc1cc(=O)[nH]c2ccccc12)c1ccc(C)cc1,-0.6,0.7,-1.7,-15.1,5.0,22.8*,26.8*
Cc1cccc(NC(=O)C(CC(C)C)NC(=O)C2CCC(C)CC2)n1 (centres undefined),0.1,3.2,5.9,3.8,-0.7,20.5*,2.4
O=C(NCc1n[nH]c(=S)n1-c1ccccc1)c1ccc(S(=O)(=O)N2CCOCC2)cc1,4.0,1.0,6.4,5.7,-0.3,-2.1,.
CS(=O)(=O)N(CC(=O)NCc1ccncc1)c1cc(Cl)ccc1Cl,1.4,-1.7,-5.8,-7.2,-1.9,0.3,.
Cc1cc([N+](=O)[O-])cnc1N1CCOCC1,-2.8,-0.4,0.0,4.4,4.8,0.6,.
COc1ccc(N2C(=O)CSC23C(=O)N2CCCc4cccc3c42)cc1 (centres undefined),-0.9,0.5,3.0,2.4,-4.2,22.0*,20.7*
COCCn1c(=NC(=O)c2ccc(S(=O)(=O)N3CCc4ccccc4C3)cc2)sc2cc(S(N)(=O)=O)ccc21,-41.0,-33.5,-69.8,-19.2,-49.5,-4.4,.
CC1=NN(c2ccc(C)c(C)c2)C(=O)/C1=C/c1ccc2c(c1)n(C)c(=O)n2C,1.0,-2.0,0.3,37.2*,-0.4,47.5*,4.7
O=C1c2ccccc2C(=O)C12OC2c1ccc(Cl)cc1Cl (centres undefined),3.2,3.1,-2.6,25.1,1.6,35.8*,39.6*
CC1(C)c2[nH]c3ccccc3c2C[C@H]2C(=O)N(Cc3ccccc3F)C(=O)N21,1.0,-2.8,-10.3,-2.8,5.9,-1.5,.
O=[N+]([O-])c1cnc(N2CCCCC2)c([N+](=O)[O-])c1,8.6,7.2,7.4,9.0,7.1,40.7*,-2.8
COC(=O)c1ccc2c(c1)C(=O)/C(=C/c1ccc(O)cc1)O2,-13.5,-10.8,-26.5,-27.3,-39.9,-4.5,.
COc1ccc(C2CC(c3cccs3)=Nc3ccccc3S2)cc1 (centres undefined),-5.4,-5.9,-0.9,-1.5,-5.8,21.3*,2.2
CCCCN(C(=O)c1cccc(-n2cccc2)c1)c1c(N)n(CCC)c(=O)[nH]c1=O,4.0,-4.1,-0.6,-0.1,-4.7,4.3,.
CCn1c(CSc2ncn[nH]2)nc2cc(C(=O)O)ccc21,6.8,4.2,10.5,5.7,3.3,22.4*,15.0*
CCc1nnc(N/N=C/c2ccc(N3CCC(C)CC3)c([N+](=O)[O-])c2)n1N,0.0,-3.4,5.0,17.7,4.8,29.2*,3.5
Cc1cc(C)cc(NC(=S)NCc2ccc3[nH]c4c(c3c2)CCCC4)c1,2.2,-3.6,-2.3,0.8,9.4,-2.3,.
NC1=NC(=O)/C(=C/c2ccc(Br)cc2)S1,1.5,-0.5,10.3,-2.8,2.7,-0.4,.

# Source: PubChem BioAssay
